High-throughput results deposited in PubChem by National Center for Advancing Translational Sciences (NCATS).
Compounds with a hit are over-represented: about 5.4% of the library has one in this group of screens.
IMPase Li inh: qHTS Assay for Identifying the Cell-Membrane Permeable IMPase Inhibitors: Potentiation with Lithium | Potency, µM (doses to about 59.4 µM), for inactives: at the top dose activity, negative = IMPase inhibition, most hits filed as inhibitors | hit rate 0.35% among 210,000 | CHO-M1 cells, IP1 TR-FRET (IP-One), carbachol + lithium;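 note: IP1 builds up when IMPase is blocked and the TR-FRET signal falls; potency is the fitted concentration of half-maximal effect; plate controls were basal vehicle for no effect and high inhibitor control for full effect; nearly all actives have a fitted effect of over 50% in size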
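Test compounds were applied to CHO-M1 cells previously cultured for 16–30 h at 2000 per well. A small lithium amount accompanied them; after 30 min at 37C, IP1 was quantified by TR-FRET.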
12-hLO inh: qHTS Assay for Inhibitors of 12-hLO (12-human lipoxygenase). purified 12-hLO, xylenol orange hydroperoxide absorbance. hit rate 0.12% among 150,000. Potency, µM (titrated, usually from 57.1 µM), inactives show top-dose activity change, negative = inhibition, actives largely listed as inhibitors. Polyunsaturated fatty acid lipoxygenase ALOX12 (Homo sapiens), P18054; note: potency is the fitted concentration of half-maximal effect; nearly all actives have a fitted effect of over 55% in size
Target sequence (P18054 whole entry, looked up): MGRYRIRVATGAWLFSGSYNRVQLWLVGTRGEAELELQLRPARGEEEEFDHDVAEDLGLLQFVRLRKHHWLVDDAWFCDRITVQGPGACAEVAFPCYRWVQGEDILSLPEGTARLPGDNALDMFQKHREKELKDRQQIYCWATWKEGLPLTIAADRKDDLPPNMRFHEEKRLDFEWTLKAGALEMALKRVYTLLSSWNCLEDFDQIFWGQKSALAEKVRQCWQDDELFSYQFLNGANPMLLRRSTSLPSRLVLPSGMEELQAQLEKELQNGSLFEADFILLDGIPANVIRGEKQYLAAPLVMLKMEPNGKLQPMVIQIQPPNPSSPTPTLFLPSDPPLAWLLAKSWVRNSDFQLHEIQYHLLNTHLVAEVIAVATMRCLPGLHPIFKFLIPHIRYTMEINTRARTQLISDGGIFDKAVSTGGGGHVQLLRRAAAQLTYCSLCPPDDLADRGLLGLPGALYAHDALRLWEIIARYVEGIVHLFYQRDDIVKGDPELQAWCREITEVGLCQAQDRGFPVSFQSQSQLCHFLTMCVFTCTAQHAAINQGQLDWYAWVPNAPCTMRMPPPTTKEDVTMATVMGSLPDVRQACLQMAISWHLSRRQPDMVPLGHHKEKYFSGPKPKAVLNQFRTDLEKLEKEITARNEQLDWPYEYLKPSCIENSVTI
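Hydroperoxide formation by human 12-lipoxygenase from 40 uM arachidonic acid was followed colorimetrically via ferric-xylenol orange complex, using the 573/405 nm absorbance ratio. Enzyme concentration was 150 nM, with 30 min reaction at room temperature.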
IMPase cell inh: qHTS Assay for Identifying the Cell-Membrane Permeable IMPase Inhibitors; CHO-M1 cells, IP1 accumulation, HTRF TR-FRET ratio; inhibition (IP1 accumulation), % at 46.1 µM; 120,000 tested, under 10 active; AID 901, 2007; active = well fitted curve in the direction sought with a large enough effect in the signal ratio, not every such curve was filed as active; inconclusive = small, poorly fitted or top-dose-only effect, or a change in a side signal; inactive = no such curve, though single readings can be large or run the other way; the % refers to the signal ratio;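 note: cells stimulated with carbachol in lithium chloride buffer; plate controls were DMSO basal wells for no effect and reference inhibitor wells for full effect; higher means more IMPase inhibition seen as more IP1 and lower FRET ratio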
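CHO-M1 cells (CHO stably expressing M1 receptor), compound up to 46 uM final, stimulated with carbachol (50 uM as added) in buffer with 50mM LiCl, pH 7.4, 30 min at 37C. Cytosolic IP1 read by TR-FRET; AC50 from Hill fits.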
ALOX15B inhib: qHTS Assay for Inhibitors of 15-hLO-2 (15-human lipoxygenase 2); purified 15hLO-2, xylenol orange hydroperoxide absorbance; Potency, µM (titrated, usually from 57.1 µM), for the others: top-dose activity change, negative = inhibition, hits mostly inhibitors; hit rate 0.56% among 110,000; AID 881, 2007; note: potency is the fitted concentration of half-maximal effect; nearly all actives have a fitted effect of over 60% in size
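Screening format was qHTS against 50 nM purified 15hLO-2 in Hepes pH 7.5 with detergent. Activity follows hydroperoxide formation from 45 uM arachidonic acid, measured as 573:405 nm absorbance ratio of the ferric-xylenol orange complex.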
PNC assembly inh: High Content Assay for Compounds that inhibit the Assembly of the Perinucleolar Compartment; PC3M PTB-GFP, PNC prevalence imaging, 16 h; hits give low values; activity change (PNC), negative = inhibition, % at 10 µM; hit rate 3.1% among 140,000;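 active = readout at or below -70, meaning at least 70% loss of cells showing the perinucleolar compartment, a nuclear body marking cancer cells; inconclusive = readout between -30 and a set limit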;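 note: plate controls were DMSO wells for no effect and camptothecin positive control wells for full effect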
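PC3M cells stably expressing PTB-GFP, 750–1000 cells/well, treated 16 h at 37 °C with compound (23 nl of library stock), in duplicate. After paraformaldehyde fixation and Hoechst stain, imaged at 20x; PNC prevalence scored by image analysis.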
HPGD inh: qHTS Assay for Inhibitors of HPGD (15-Hydroxyprostaglandin Dehydrogenase); 15-hydroxyprostaglandin dehydrogenase [NAD(+)] (Homo sapiens), P15428; purified HPGD, NADH fluorescence kinetic, PGE2 substrate; Potency, µM, for the others: top-dose activity change, negative = inhibition, usual class: inhibitors; hit rate 4.3% among 150,000; AID 894, 2007; active = well fitted inhibition curve with a large enough effect, not every such curve was filed as active; inconclusive = small, poorly fitted or top-dose-only effect, or another doubt; inactive = no such curve, though single readings can be large or run the other way; note: potency is the fitted concentration of half-maximal effect
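20 nM HPGD preincubated 15 min at room temperature with compound in 50 mM Tris-HCl pH 8, 0.01% Tween 20. Started with 1 mM NAD+ and 30 uM prostaglandin E2; NADH fluorescence (360/450 nm) read 5 times over 30-s intervals, last minus first.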
The depositor's hits bear a star; ! = a repeat was not active; [ ] = dose if it differs, or a comment. Unless noted, calls come from the whole dose curve; as a rule, active = well fitted curve in the direction sought with a large enough effect; inconclusive = small, poorly fitted or top-dose-only effect, or another doubt; inactive = no such curve, though single readings can be large; an effect the other way counts as inactive or inconclusive. Unless noted, % is set by controls: 0 for no effect and ±100 for the full control effect.

For Cc1cccc(Nc2c(-c3cccs3)nc3nc(C)cc(C)n23)c1 the results were IMPase cell inh -4.4.
Cc1cccc(Cn2cnc3c(nnn3Cc3ccccc3F)c2=O)c1 was read as IMPase Li inh 12.6%[38.3 µM], 12-hLO inh -7.7%, IMPase cell inh inconclusive, ALOX15B inhib -7.8%, PNC assembly inh 6.8 and HPGD inh 15.8µM*.
For CN(C)c1ncc2nc(-c3cccs3)c(=O)n(C)c2n1 the results were IMPase Li inh -0.9% and ALOX15B inhib -7.6%.
COC(=O)c1ccccc1NC(=O)c1sc(=S)n(C)c1N was read as IMPase Li inh 8.6%[38.3 µM], 12-hLO inh -10.3%, IMPase cell inh -9.0, ALOX15B inhib inconclusive, PNC assembly inh inconclusive and HPGD inh 22.4µM*.
For O=C(NCC1CCCO1)c1csc2c1CCCCC2 (centres undefined) the results were IMPase Li inh 5.2%[38.3 µM], 12-hLO inh 4.0%, IMPase cell inh 1.4, ALOX15B inhib 16.3%, PNC assembly inh 17.7 and HPGD inh 25.1µM*.
Cc1ccccc1Nc1nnc(SCc2nc3ccccc3c(=O)[nH]2)s1 was read as IMPase Li inh -1.5%.
For Cc1ccc(N=Cc2cccc(O)c2O)c(C)c1 the results were IMPase Li inh 14.7%[38.3 µM], 12-hLO inh inconclusive, IMPase cell inh 3.0, ALOX15B inhib inconclusive, PNC assembly inh inconclusive and HPGD inh 3.16µM*.
Screening CC(O)CNC(=O)c1ccc(-c2nn(C)c(=O)c3ccccc23)cc1 (centres undefined) returned IMPase Li inh 19.7%[38.3 µM], 12-hLO inh -1.3%, IMPase cell inh -8.1, ALOX15B inhib 3.1%, PNC assembly inh -14.7 and HPGD inh 28.2µM*.
Screening O=C(Cc1cccs1)NCc1ccc2c(c1)OCO2 returned IMPase Li inh 22.5%[38.3 µM], 12-hLO inh 0.0%, IMPase cell inh 5.5, ALOX15B inhib -3.4%, PNC assembly inh inconclusive and HPGD inh 15.8µM*.
For Cc1ncoc1C(=O)Nc1ccc2c(c1)OCCO2 the results were IMPase Li inh -2.6%[38.3 µM], 12-hLO inh 1.3%, IMPase cell inh -1.4, ALOX15B inhib -10.2%, PNC assembly inh inconclusive and HPGD inh -3.5%.
Cc1csc2nc(CSc3nc4ccccc4o3)c(Br)n12 was read as IMPase Li inh 42.4%[38.3 µM], 12-hLO inh -3.2%, IMPase cell inh 22.0, ALOX15B inhib 9.9%, PNC assembly inh 15.9 and HPGD inh 14.1µM*.
`Cc1ccc(CC(=O)NCC(C)C)cc1` gave IMPase Li inh -1.6%[38.3 µM], 12-hLO inh 6.8%, IMPase cell inh -13.4, ALOX15B inhib 5.4%, PNC assembly inh inconclusive and HPGD inh 17.8µM*.
`CCCC(=O)Nn1cnc2c(c1=O)C1(CCCCC1)Cc1ccccc1-2` gave IMPase Li inh 8.5%[38.3 µM], 12-hLO inh -9.3%, IMPase cell inh 11.1, ALOX15B inhib -2.6%, PNC assembly inh 19.3 and HPGD inh -16.1%.
For Cc1cccc(NC(=O)Cn2cnc3sc(C)c(S(=O)(=O)N4CCC(C)CC4)c3c2=O)n1 the results were IMPase Li inh -25.4%, 12-hLO inh 5.3%, IMPase cell inh 5.8, PNC assembly inh -100.0* and HPGD inh -13.8%.
Screening COc1ccc2[nH]cc(CCNc3cc(-c4ccccc4OC)ncn3)c2c1 returned IMPase Li inh 2.2% and ALOX15B inhib 17.8%.
`Oc1cccc(/C=N/Nc2ncnc3c2ncn3Cc2ccccc2)c1` gave IMPase Li inh 5.9%, 12-hLO inh 0.9%, PNC assembly inh -24.6 and HPGD inh 22.4µM*.
`Cc1ccccc1-n1c(SCC(=O)NC(N)=O)nc2sc(-c3ccccc3)cc2c1=O` gave IMPase Li inh 11.2µM*, 12-hLO inh -18.0%, PNC assembly inh 8.8 and HPGD inh inconclusive.
Screening COCCn1c(SCC(=O)c2ccc3c(c2)OCCO3)nnc1-c1ccco1 returned IMPase Li inh 27.1%[38.3 µM], 12-hLO inh 1.0%, IMPase cell inh -3.7, ALOX15B inhib -2.4%, PNC assembly inh 45.9 and HPGD inh -11.3%.
Screening O=C(Cc1ccccc1)c1nc2ccccc2s1 returned IMPase Li inh -4.6%, 12-hLO inh -4.7%, PNC assembly inh -2.1 and HPGD inh 22.4µM*.
CCc1cc2c(Sc3nc4ccccc4s3)ncnc2s1 was read as IMPase Li inh -15.5%[38.3 µM], 12-hLO inh -8.3%, IMPase cell inh -4.2, ALOX15B inhib 6.9%, PNC assembly inh 27.3 and HPGD inh 25.1µM*.
For CC(=O)NCCc1ccc(S(=O)(=O)Nc2cccnc2)cc1 the results were IMPase Li inh -0.4%, 12-hLO inh 4.3%, IMPase cell inh 7.4, ALOX15B inhib 4.3%, PNC assembly inh -82.4* and HPGD inh -2.4%.
For N#CC1=C(N)C(C#N)(C#N)[C@H](c2cccnc2)[C@H]2CN(C(=O)OCc3ccccc3)CC=C12 the results were IMPase Li inh 2.2%, 12-hLO inh -5.9%, PNC assembly inh inconclusive and HPGD inh -16.1%.
`COc1ccc(C=C2C(=O)c3ccccc3C2=O)cc1O` gave IMPase Li inh 63.9%.
CCc1oc2ccccc2c1C(=O)c1cc(Br)c(O)c(Br)c1 was read as IMPase Li inh -19.3%, 12-hLO inh -16.6%, IMPase cell inh -16.5[20.6 µM], ALOX15B inhib -8.8%[11.4 µM], PNC assembly inh 26.0 and HPGD inh 17.8µM*!.
For O=C(C1CCC(CNc2c(N3CCOCC3)c(=O)c2=O)CC1)N1CCN(c2ccccc2)CC1 (centres undefined) the results were IMPase Li inh -0.3%, 12-hLO inh -1.6%, IMPase cell inh 0.6, PNC assembly inh 30.0 and HPGD inh -18.0%.
C/C=C/COC(=O)c1[nH]c2c(c1C)C(=O)CC(c1ccco1)C2 (centres undefined) was read as IMPase Li inh 13.2%, 12-hLO inh 1.0%, IMPase cell inh -3.4, PNC assembly inh -101.8* and HPGD inh -12.7%.
For C[C@H]1C[C@H]2[C@H]3CCC4=CC(=O)C=C[C@@]4(C)[C@]3(F)[C@H](O)C[C@]2(C)[C@@]1(O)C(=O)COP(=O)(O)O the results were IMPase Li inh 9.9%, 12-hLO inh 0.3%[11.4 µM], ALOX15B inhib -4.7%[11.4 µM] and HPGD inh -0.9%.
Screening Cn1nc(-c2ccc(C(=O)N3CCN(Cc4ccccc4)CC3)cc2)c2ccccc2c1=O returned IMPase Li inh 25.9%[38.3 µM], 12-hLO inh 4.8%, IMPase cell inh 2.7, ALOX15B inhib 3.5%, PNC assembly inh 3.8 and HPGD inh 15.8µM*.
Screening CCN(CC)C(=O)c1ccc2c3c(cccc13)C(=O)N(CCc1ccc(OC)c(OC)c1)C2=O returned IMPase Li inh 6.2%, 12-hLO inh -2.1%, IMPase cell inh 2.0, PNC assembly inh -12.9 and HPGD inh 17.8µM*.
COc1ccc(C(=O)Nc2cc(-c3nn4c(C)nnc4s3)ccc2C)cc1 was read as IMPase Li inh 17.2%[38.3 µM], 12-hLO inh -0.8%, IMPase cell inh 6.3, ALOX15B inhib 2.5%, PNC assembly inh -9.3 and HPGD inh inconclusive.
For CCCNC(=S)N1CCC(c2nc3cc(C)c(C)cc3[nH]2)CC1 the results were IMPase Li inh 2.2%[38.3 µM], 12-hLO inh 6.1%, IMPase cell inh 4.9, ALOX15B inhib 19.8%, PNC assembly inh 49.3 and HPGD inh -12.2%.
